For experiment [1], the target named is Lysosomal acid glucosylceramidase (Homo sapiens) (UniProt P04062). As to the kind of experiment: Glucocerebrosidase-p2 (AID 348; in the data active = potency below about 10 µM; note: potency is the fitted concentration of half-maximal effect). To be noted: purified GBA, blue fluorogenic substrate, 40 min. In outline:
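Compounds titrated from 0.6 nM upwards against 0.2 nM enzyme in pH 5.9 citric acid/KH2PO4, taurocholate, tween-20; blue fluorogenic substrate 80 uM, 40 min room temperature, stopped and read Ex 365/Em 440 for AC50.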

Experiment [2] is described as follows: AP1 Signaling Pathway (AID 357; active = well fitted curve in either direction with a large enough effect, not every such curve was filed as active;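 note: ME-180 reporter cells stimulated with EGF at its EC50 level; % is set by controls: 0 for no effect and ±100 for the full control effect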). As to conditions: ME-180 AP-1-bla reporter, EGF-induced, beta-lactamase ratio, 5 h; at 7.69 µM (top of the series) unless noted. In outline: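 AP-1-bla ME-180 cells, Opti-MEM + 0.5% dialyzed FBS, plated overnight 37 °C. Cpd titration + EC50 EGF, 5 h 37 °C. CCF4 2.5 h RT; ex 405, em 460/530 ratio → %activity, AC50.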
Experiment [3] in a line: NFAT Signaling Pathway (AID 444; active = well fitted curve in either direction with a large enough effect, not every such curve was filed as active;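 note: carbachol stimulus at about its EC50 of 1 µM final; % is set by controls: 0 for no effect and ±100 for the full control effect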). As to conditions: Jurkat NFAT-bla M1, carbachol, beta-lactamase ratio, 5 h; at 7.69 µM (top of the series) unless noted. In outline:
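Jurkat cells with NFAT-driven β-lactamase reporter and co-expressed M1 receptor, stimulated with carbachol (final 1 uM, ~EC50), compound titration, 5 h at 37 °C. CCF4 loaded 1 h at RT; 460/530 nm ratio gave %activity and AC50.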

A short description of experiment [4]: Stat Signaling Pathway (AID 446; active = well fitted curve in either direction with a large enough effect, not every such curve was filed as active;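 note: ME-180 cervical cancer cells given 40 pM IL-6 alongside compound; SIE-controlled beta-lactamase reporter measured as 460/530 nm FRET emission ratio; % is set by controls: 0 for no effect and ±100 for the full control effect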). To be noted: ME-180 SIE beta-lactamase reporter, IL-6 stimulated, 5 h; at 7.69 µM (top of the series) unless noted. In outline:
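ME-180 SIE-bla cells; overnight plating; cpd + IL-6 40 pM, 5 h, 37 C; LiveBLAzer 2.5 h RT; 460/530 nm emission ratio. Normalized to 300 pM IL-6 and 125 nM JAK inhibitor controls.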

The target in experiment [5] is Glucocorticoid receptor (Homo sapiens) (UniProt P04150). Kind of experiment: GR-GFP Redistribution (AID 450;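 active = compounds whose dose series gives a full or clear partial fitted curve of increased nuclear translocation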; note: potency is the fitted concentration of half-maximal effect). As to conditions: U2OS GR-GFP nuclear translocation, laser cytometry, 2 h.
The target is the same in experiment [6]. As to the kind of experiment: GR-EFC Redistribution (AID 451; calls by dose curve; note: potency is the fitted concentration of half-maximal effect). To be noted: CHO-K1 GR-EFC translocation, beta-gal luminescence, 2 h. In outline: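 CHO-K1 cells expressing nuclear EA and GR-ED fragments of b-gal; compounds titrated up to 46 uM final, 2 h at 37 C. GR nuclear translocation read as complemented b-gal luminescence after 1 h RT detection.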
The target in experiment [7] is Mitogen-activated protein kinase 10 (Mus musculus) (UniProt Q61831). Kind of experiment: JNK3 AlphaScreen Assay (AID 530; active = well fitted curve in either direction with a large enough effect, not every such curve was filed as active;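 note: kinase came from lysate of stimulated human HepG2 cells; signal reports phosphorylation of biotinylated GST-cJun 1-79 at Ser73 with 10 µM ATP; % is set by controls: 0 for no effect and ±100 for the full control effect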). To be noted: JNK3 lysate, c-Jun phosphorylation; series mostly up to 57.1 µM. In short, it runs like this: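 qHTS format: compounds tested as titrations against IL-1beta/TNF-alpha-activated HepG2 lysate JNK3 with biotin-GST-cJun substrate and 10 uM ATP at room temperature. Loss of anti-phospho-cJun AlphaScreen signal indicates inhibition.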
In general terms: Alpha assays give light when donor and acceptor beads are brought close together.

Experiment [8] concerns the target Cytochrome P450 3A4 (Homo sapiens) (UniProt P08684). Kind of experiment: qHTS Assay for Activators of Cytochrome P450 3A4 (AID 885). Note: nearly all actives have a fitted effect of over 65% in size. As to conditions: recombinant CYP3A4, Luciferin-PPXE luminescence, 60 min; series mostly up to 57.1 µM. In short, it runs like this:
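20nM CYP3A4 + 25uM Luciferin-PPXE (=KM), 200mM KPO4; cpd 10 min RT; NADPH regen, 60 min RT; stop w/ detection buffer, 20 min; luminescence. Normalized to 57 uM ketoconazole.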
(In qHTS, concentration-response curves come from the screen itself.)

Experiment [9] addresses Cytochrome P450 2C19 (Homo sapiens) (UniProt P33261). As to the kind of experiment: qHTS Assay for Inhibitors and Substrates of Cytochrome P450 2C19 (AID 899). Note: % is set by controls: 0 for no effect and ±100 for the full control effect; nearly all actives have a fitted effect of over 60% in size. To be noted: recombinant CYP2C19, luciferin-H EGE luminescence; series mostly up to 57.1 µM. In outline:
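Signal comes from luciferase acting on luciferin released by CYP2C19-mediated hydroxylation of Luciferin-H EGE, 10uM (KM). Assay mix: 5nM enzyme, 50mM KPO4; 60 min at 37C with NADPH regeneration. Data normalized against 57uM ketoconazole.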

A short description of experiment [10]: qHTS Assay for Lipid Storage Modulators (AID 1519; calls by dose curve). To be noted: Drosophila S3 cells, BODIPY lipid droplet/cell ratio, laser cytometry, cells loaded with oleic acid; for activity change, negative = inhibition: at 57.5 µM (top of the series). In short, it runs like this:
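Cells seeded at 5,000 per well were treated with compounds over a concentration series and loaded with oleic acid (400 uM, as added). Lipid droplet fluorescence (488 nm excitation, 500-530 nm channel) was read by laser-scanning cytometry and normalized to 20 uM Triacsin C.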

Experiment [11] concerns the target Dual specificity protein kinase CLK4 (Homo sapiens) (UniProt Q9HAZ1). As to the kind of experiment: qHTS Assay for Inhibitors of CDC-like Kinase 4 (ADP-Glo Assay) (AID 1771). Note: % is set by controls: 0 for no effect and ±100 for the full control effect; nearly all actives have a fitted effect of over 70% in size. As to conditions: recombinant CLK4, ADP-Glo luminescence; series mostly up to 80 µM. In outline:
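Kinase reaction: Clk4 at 25 nM, RS repeat peptide substrate at 100 uM, ATP at 1 uM, 1 hr, room temperature. Product ADP detected as luciferase signal via ADP-Glo.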

Experiment [12] shares this target. As to the kind of experiment: qHTS Assay for Inhibitors of CDC-like Kinase 4 (ADP-FP Assay) (AID 1795). Note: % is set by controls: 0 for no effect and ±100 for the full control effect; nearly all actives have a fitted effect of over 60% in size. To be noted: Transcreener ADP fluorescence polarization; series mostly up to 50 µM. In outline: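 Recombinant human Clk4 (6.25 nM) phosphorylated RS repeat peptide (100 uM) with 1 uM ATP in Tris pH 7.5/MgCl2/EGTA/DTT/Triton buffer for one hour. ADP was quantified by Transcreener competitive fluorescence polarization against an ADP calibration curve.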

The target of experiment [13] is Ubiquitin carboxyl-terminal hydrolase 1 (Homo sapiens) (UniProt O94782). As to the kind of experiment: Inhibitors of USP1/UAF1: Pilot qHTS (AID 504865).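 Note: rhodamine fluorescence freed from ubiquitin-rhodamine substrate followed over time; top concentration of the series differs between compounds; % is set by controls: 0 for no effect and ±100 for the full control effect; nearly all actives have a fitted effect of over 35% in size.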 To be noted: purified USP1/UAF1, Ub-rhodamine cleavage fluorescence; series mostly up to 54.9 µM. In short, it runs like this: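 USP1/UAF1 complex (1nM) preincubated with compound 15 min at room temperature, then Ub-Rho substrate (150nM final) added. Fluorescence read kinetically at 480/540 nm, 6 reads every 60 seconds. Buffer: 50mM HEPES pH 7.8, 0.5mM EDTA, 0.1 mg/ml BSA, 1mM TCEP, 0.01% Tween-20.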

A short description of experiment [14]: Primary qHTS for small molecule stabilizers of the endoplasmic reticulum resident proteome: Secreted ER Calcium Modulated Protein (SERCaMP) assay (AID 1508630). Note: % is set by controls: 0 for no effect and ±100 for the full control effect. To be noted: SH-SY5Y GLuc-SERCaMP (Gaussia luciferase released on ER calcium loss) secretion, thapsigargin, luminescence; series mostly up to 38.4 µM. In outline:
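GLuc-SERCaMP-expressing SH-SY5Y cells, pretreated 16 h with compound, are challenged with thapsigargin to empty ER calcium stores; after 4 h, coelenterazine is added directly to the medium and luminescence is imaged.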

In experiment [15] the target is 3',5'-cyclic-AMP phosphodiesterase 4B (Homo sapiens) (UniProt Q07343). As to the kind of experiment: qHTS Assay for Inhibitors of PDE-IV (AID 607; active = well fitted activation curve with a large enough effect in the main read-out, with a control signal flat, not every such curve was filed as active; note: % of control where 0% means no effect). To be noted: HEK293 ACTOne CNG channel cells, membrane potential fluorescence; series mostly up to 22.9 µM. In short, it runs like this: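 ACTOne HEK293 cells carry a modified cAMP-gated CNG channel and express endogenous PDE4; plated 1000 cells/well, compounds up to 22.9 uM final. Membrane-potential dye fluorescence (ex 535/em 590) was read; parental cells received 10 uM forskolin + 100 uM RO 20-1724.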

In experiment [16] the target is Dual specificity protein kinase CLK4 (Homo sapiens) (UniProt Q9HAZ1). Kind of experiment: qHTS Assay for Inhibitors of CDC-like Kinase 4 (Kinase-Glo Assay) (AID 1770). Note: % is set by controls: 0 for no effect and ±100 for the full control effect; nearly all actives have a fitted effect of over 65% in size. To be noted: recombinant Clk4, Kinase-Glo ATP depletion luminescence; series mostly up to 66.7 µM. In outline: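 Recombinant human Clk4 (25 nM) phosphorylated RS repeat peptide (100 uM) with 1 uM ATP in Tris pH 7.5/MgCl2/EGTA/DTT/Triton buffer for 4.5 h at room temperature. Residual ATP was quantified by Kinase-Glo luciferase luminescence.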

Experiment [17] concerns the target Cytochrome P450 1A2 (Homo sapiens) (UniProt P05177). As to the kind of experiment: p450-cyp1a2 (AID 410; calls by dose curve; note: potency is the fitted concentration of half-maximal effect). To be noted: recombinant CYP1A2, luciferin-ME demethylation, luminescence; series mostly up to 57 µM. In short, it runs like this:
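Inhibition was calculated relative to 57 uM furafylline (full inhibition). The reaction used human CYP1A2 at 20nM with Luciferin-ME at its Km, 100uM, driven by an NADPH-regenerating system for 60 min at room temperature.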

Experiment [18] in a line: qHTS Assay for Identification of Small Molecule Agonists for Hypoxia Response Element Signaling Pathway (AID 914; active = well fitted activation curve with a large enough effect in the signal ratio, with a control signal flat, not every such curve was filed as active; the % refers to the signal ratio; note: % of control where 0% means no effect). As to conditions: ME-180 (cervical carcinoma) HRE-bla reporter, beta-lactamase ratio, CoCl2, 17 h; activation: stronger effect = higher value. In outline: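 Reporter activity (beta-lactamase, CCF4 460nm/530nm ratio) in HRE-bla ME-180 cells is recorded after 17 h compound exposure with EC50 CoCl2 at 37 degrees Celsius. AC50 values come from titration data.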

Setting [19] is: measured here: cell count channel max response.
[20] abbreviates: measured here: lipid channel max response.

Molecules are shown by their SMILES. Inconclusive results are not listed. Calls of active or inactive are those of the source. Unless noted, calls come from the whole dose curve; as a rule, active = well fitted curve in the direction sought with a large enough effect; inconclusive = small, poorly fitted or top-dose-only effect, or another doubt; inactive = no such curve, though single readings can be large; an effect the other way counts as inactive or inconclusive.

Glucocorticoid receptor (Homo sapiens), sequence (P04150 whole entry, looked up, the tested form may be a part): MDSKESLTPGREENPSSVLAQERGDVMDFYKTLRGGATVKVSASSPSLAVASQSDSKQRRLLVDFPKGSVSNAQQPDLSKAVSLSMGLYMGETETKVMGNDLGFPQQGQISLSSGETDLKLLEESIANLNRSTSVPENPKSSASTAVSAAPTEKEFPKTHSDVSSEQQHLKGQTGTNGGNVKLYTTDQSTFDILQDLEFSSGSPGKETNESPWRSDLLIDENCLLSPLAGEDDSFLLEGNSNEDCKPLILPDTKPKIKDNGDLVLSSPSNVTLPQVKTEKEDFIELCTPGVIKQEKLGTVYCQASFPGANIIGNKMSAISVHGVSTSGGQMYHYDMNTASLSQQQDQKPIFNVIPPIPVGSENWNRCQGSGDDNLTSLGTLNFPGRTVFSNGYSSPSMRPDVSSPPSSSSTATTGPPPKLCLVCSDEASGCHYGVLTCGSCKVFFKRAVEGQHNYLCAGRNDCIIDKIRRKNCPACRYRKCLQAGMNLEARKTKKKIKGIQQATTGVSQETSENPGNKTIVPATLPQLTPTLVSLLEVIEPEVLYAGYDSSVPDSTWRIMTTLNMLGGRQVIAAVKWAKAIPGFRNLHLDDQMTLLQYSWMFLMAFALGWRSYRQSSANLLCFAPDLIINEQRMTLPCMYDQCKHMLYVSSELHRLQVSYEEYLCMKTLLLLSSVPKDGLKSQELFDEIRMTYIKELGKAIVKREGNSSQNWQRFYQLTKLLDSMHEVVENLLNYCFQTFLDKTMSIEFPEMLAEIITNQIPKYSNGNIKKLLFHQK
Dual specificity protein kinase CLK4 (Homo sapiens), sequence (Q9HAZ1 whole entry, looked up): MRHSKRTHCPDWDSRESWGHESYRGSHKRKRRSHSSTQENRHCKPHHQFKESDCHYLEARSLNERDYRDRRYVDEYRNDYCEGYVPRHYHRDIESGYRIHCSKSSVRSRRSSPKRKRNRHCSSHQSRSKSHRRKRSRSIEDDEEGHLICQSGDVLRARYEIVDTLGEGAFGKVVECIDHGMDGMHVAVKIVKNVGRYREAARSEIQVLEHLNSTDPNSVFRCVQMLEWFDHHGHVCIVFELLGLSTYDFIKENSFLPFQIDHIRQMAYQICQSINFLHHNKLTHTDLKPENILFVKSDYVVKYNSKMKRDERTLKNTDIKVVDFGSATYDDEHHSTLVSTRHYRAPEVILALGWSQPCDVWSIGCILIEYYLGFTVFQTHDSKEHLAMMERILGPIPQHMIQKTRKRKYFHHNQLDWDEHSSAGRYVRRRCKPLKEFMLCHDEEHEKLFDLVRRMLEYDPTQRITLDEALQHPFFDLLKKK
Ubiquitin carboxyl-terminal hydrolase 1 (Homo sapiens), sequence (O94782 whole entry, looked up): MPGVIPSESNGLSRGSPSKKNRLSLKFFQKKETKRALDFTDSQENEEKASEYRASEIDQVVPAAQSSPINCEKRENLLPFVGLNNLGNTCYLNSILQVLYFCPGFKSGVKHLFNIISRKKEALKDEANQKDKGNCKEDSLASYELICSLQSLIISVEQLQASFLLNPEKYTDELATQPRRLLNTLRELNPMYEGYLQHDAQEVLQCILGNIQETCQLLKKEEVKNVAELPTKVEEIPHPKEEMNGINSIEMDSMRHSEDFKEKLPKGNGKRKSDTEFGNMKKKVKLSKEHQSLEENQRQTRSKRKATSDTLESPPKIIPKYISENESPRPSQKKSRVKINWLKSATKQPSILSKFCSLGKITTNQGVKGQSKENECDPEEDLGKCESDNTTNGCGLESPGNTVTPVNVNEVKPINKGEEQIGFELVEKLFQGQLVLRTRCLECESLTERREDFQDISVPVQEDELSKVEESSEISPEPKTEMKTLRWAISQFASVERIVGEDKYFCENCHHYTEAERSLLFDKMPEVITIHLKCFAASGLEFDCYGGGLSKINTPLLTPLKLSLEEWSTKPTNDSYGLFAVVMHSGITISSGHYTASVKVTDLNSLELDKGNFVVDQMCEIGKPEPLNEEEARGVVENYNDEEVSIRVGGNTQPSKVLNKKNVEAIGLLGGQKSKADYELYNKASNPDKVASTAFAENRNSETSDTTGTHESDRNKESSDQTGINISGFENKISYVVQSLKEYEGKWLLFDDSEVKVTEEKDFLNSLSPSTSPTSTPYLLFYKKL
Cytochrome P450 3A4 (Homo sapiens), sequence (P08684 whole entry, looked up): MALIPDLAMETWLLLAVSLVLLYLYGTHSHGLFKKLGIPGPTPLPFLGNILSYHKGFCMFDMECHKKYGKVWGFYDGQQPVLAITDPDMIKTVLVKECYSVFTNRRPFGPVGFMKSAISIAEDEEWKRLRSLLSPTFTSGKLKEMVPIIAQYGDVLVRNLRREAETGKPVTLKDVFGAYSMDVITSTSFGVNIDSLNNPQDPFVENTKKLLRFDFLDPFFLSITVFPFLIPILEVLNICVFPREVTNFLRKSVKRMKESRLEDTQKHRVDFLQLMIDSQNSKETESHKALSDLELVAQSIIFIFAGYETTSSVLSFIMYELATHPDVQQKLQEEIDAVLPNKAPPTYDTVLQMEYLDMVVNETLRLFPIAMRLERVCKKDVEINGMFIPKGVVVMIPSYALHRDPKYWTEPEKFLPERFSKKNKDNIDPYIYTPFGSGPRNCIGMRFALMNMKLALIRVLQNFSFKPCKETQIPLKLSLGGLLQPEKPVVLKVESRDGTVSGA
Lysosomal acid glucosylceramidase (Homo sapiens), sequence (P04062 whole entry, looked up): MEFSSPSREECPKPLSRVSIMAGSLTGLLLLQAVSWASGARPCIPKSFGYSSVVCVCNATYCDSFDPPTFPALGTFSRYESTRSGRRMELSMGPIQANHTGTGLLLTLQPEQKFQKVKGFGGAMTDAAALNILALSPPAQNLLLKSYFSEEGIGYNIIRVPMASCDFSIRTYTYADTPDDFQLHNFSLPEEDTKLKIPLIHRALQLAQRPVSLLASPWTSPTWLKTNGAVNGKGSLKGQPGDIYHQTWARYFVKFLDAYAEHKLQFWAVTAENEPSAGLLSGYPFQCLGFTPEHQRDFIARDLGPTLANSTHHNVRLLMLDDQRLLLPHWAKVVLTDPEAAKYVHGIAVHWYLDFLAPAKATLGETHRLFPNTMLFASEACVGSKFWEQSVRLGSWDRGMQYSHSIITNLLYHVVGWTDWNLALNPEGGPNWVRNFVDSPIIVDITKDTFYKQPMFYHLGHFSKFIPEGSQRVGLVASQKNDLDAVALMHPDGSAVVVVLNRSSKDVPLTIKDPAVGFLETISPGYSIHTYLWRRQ
3',5'-cyclic-AMP phosphodiesterase 4B (Homo sapiens), sequence (Q07343 whole entry, looked up): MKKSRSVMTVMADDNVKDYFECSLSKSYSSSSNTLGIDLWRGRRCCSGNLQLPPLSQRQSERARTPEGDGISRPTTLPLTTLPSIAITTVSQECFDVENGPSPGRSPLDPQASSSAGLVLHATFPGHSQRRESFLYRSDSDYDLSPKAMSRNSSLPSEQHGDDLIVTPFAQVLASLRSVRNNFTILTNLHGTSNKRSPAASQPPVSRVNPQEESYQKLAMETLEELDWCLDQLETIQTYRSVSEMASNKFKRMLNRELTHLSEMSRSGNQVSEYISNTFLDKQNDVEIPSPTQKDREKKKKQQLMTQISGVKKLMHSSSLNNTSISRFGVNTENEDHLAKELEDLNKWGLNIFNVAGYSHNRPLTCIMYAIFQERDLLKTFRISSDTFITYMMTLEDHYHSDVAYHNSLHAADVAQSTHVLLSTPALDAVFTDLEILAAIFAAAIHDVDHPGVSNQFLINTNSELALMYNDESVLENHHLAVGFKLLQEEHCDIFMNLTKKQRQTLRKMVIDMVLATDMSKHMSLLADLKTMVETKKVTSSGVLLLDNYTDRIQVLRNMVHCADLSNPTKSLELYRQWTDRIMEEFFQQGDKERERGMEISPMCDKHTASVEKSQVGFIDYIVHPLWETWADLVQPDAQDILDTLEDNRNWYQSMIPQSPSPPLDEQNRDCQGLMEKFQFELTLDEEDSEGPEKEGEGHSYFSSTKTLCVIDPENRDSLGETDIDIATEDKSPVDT
Cytochrome P450 1A2 (Homo sapiens), sequence (P05177 whole entry, looked up): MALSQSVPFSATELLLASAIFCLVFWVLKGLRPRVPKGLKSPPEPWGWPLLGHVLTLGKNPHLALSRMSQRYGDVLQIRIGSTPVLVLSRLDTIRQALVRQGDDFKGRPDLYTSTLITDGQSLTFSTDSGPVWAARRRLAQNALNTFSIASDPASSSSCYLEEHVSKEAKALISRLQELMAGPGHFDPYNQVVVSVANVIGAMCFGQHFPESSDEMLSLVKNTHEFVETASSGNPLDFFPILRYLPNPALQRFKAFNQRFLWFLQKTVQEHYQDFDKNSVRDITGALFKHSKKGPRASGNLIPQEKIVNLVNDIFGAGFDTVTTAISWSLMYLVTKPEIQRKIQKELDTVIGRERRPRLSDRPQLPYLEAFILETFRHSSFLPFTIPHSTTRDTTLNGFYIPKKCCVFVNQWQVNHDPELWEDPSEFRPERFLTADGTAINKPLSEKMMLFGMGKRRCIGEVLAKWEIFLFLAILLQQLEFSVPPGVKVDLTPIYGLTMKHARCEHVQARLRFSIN
Cytochrome P450 2C19 (Homo sapiens), sequence (P33261 whole entry, looked up): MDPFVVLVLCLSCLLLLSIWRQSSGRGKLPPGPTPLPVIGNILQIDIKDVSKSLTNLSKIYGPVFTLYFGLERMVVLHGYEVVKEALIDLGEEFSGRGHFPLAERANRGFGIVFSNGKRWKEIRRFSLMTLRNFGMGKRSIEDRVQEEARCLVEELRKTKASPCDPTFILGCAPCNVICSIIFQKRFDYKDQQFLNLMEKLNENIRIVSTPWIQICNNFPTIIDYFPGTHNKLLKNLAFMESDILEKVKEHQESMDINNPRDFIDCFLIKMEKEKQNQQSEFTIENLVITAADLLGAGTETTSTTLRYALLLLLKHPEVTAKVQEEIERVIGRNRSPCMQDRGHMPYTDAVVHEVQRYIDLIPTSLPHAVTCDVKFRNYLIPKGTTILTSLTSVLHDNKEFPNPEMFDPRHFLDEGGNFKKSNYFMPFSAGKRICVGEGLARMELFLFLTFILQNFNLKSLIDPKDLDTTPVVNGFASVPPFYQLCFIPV

Regarding `Cn1cc(-c2nc3cnc(N4CCOCC4)nc3n(C3CC3)c2=O)c2ccccc21`, the Potency was > 11.4 µM (inactive) in experiment [1], > 9.22 µM (inactive) in experiment [5] and > 46 µM (inactive) in experiment [6]. The figures for the activity change, negative = inhibition in [2], in experiment [3] and in [10] were -18.1% (inactive), -15.3% (inactive) and 8.36% (inactive), respectively. For the same molecule, the activity, negative = inhibition in [4] was 11.5% (inactive). Further, the molecule was classed as inactive in experiment [7]. The Potency entry in experiment [8], in experiment [9], in experiment [11], in experiment [12], in experiment [13] and in [14] was “inactive” throughout. Further, the max response in experiment [10] (setting [19]) is 17.1%; in experiment [10] (setting [20]), 23.9%.

Regarding `O=c1c(-c2ccc(F)cc2)nc2cnc(Oc3ccccc3)nc2n1C1CC1`, the activity change, negative = inhibition in experiment [2] is 2.54% (inactive); in experiment [3] it was 5.2% (inactive); in experiment [10] it was 0.468% (inactive). Besides, in experiment [4], the activity, negative = inhibition was -10.8% (inactive). Also, the Potency in experiment [6] was > 46 µM (inactive). In [7], the molecule was called inactive. Also, the Potency entry in experiment [15], in experiment [16], in [12], in experiment [13] and in experiment [14] was “inactive” each time. Also, the max response in experiment [10] (setting [19]) was 0.149%; in [10] (setting [20]) it was -1.57%.

As for `COCCn1c(=O)c(-c2ccccc2)nc2cnc(OC)nc21`, the Potency is > 11.4 µM (inactive) in [1], 1 µM (active) in [17], > 9.22 µM (inactive) in experiment [5] and > 46 µM (inactive) in experiment [6]. Further, the activity change, negative = inhibition in experiment [2] was -2.69% (inactive); in experiment [3] it was -14.5% (inactive); in experiment [10], 5.61% (inactive). Besides, the activity, negative = inhibition in [4] is -12.2% (inactive). In addition, the call in [7] was inactive. Also, the Potency result in [15], in experiment [8], in experiment [11], in experiment [12], in [13] and in [14] was “inactive” in each case. In addition, the activation in experiment [18] was -14.2% (inactive). Also, the max response in experiment [10] (setting [19]) is 16.8%; in experiment [10] (setting [20]) it was 21.9%.
